The values that follow come from article PMC4336329 (PLoS ONE, 2015).

About 14,000 (4.5%) of roughly 310,000 compounds showed an effect of 50% or more. The effect is printed as a negative number. For the sample, strong results were picked, then their nearest neighbours and some compounds at random.
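Note: peak tail current of the secondary pulse compared with the same well before compound.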

The target in the assay is human ether-à-go-go-related gene (hERG) potassium channel (human, UniProt Q12809). The experiment in a line: primary screen, population patch clamp on CHO cells stably expressing hERG; higher = less effect of the substance.
human ether-à-go-go-related gene (hERG) potassium channel, sequence (Q12809 whole entry, looked up): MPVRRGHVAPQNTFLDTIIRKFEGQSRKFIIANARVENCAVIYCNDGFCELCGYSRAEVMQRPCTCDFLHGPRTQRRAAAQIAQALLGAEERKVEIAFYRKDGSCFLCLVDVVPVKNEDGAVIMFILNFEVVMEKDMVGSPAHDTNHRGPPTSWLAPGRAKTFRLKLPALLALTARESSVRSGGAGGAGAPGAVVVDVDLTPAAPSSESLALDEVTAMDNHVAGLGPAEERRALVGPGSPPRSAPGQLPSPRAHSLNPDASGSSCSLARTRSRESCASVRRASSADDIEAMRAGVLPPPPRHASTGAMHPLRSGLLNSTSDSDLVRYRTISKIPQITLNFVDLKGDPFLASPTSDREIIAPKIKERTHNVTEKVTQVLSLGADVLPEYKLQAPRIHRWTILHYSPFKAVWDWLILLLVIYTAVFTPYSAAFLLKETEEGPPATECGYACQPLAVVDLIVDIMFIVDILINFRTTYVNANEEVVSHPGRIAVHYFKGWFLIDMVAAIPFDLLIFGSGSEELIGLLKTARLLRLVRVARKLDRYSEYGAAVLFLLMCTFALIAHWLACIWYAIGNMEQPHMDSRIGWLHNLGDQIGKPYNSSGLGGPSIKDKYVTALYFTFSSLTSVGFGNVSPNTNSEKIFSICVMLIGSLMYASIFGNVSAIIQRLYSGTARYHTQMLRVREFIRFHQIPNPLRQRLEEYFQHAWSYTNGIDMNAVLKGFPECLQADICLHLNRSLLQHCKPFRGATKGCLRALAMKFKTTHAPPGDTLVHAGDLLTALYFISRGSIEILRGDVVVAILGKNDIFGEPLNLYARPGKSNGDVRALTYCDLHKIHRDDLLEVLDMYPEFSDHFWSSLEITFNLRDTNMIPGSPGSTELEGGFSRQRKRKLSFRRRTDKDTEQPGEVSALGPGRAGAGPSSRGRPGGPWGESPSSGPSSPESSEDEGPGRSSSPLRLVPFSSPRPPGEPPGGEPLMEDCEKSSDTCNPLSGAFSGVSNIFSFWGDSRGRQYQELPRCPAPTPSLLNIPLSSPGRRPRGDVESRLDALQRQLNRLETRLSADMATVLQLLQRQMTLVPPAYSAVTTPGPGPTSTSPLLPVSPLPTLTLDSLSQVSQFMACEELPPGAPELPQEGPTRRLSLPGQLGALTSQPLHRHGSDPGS
As to `O=C(CCCn1c(=O)[nH]c2cc(Cl)ccc2c1=O)NCCCN1CCCC1`, the “hERG current change (%, negative = inhibition) at 10uM” value turned out to be 14.6%.

Regarding `COc1ccc(CCN(C)C(=O)C2CCN(Cc3cccc(OC)c3OC)CC2)cc1OC.O=C(O)C(=O)O`, the “hERG current change (%, negative = inhibition) at 10uM” value amounted to -3.13%.

For `O=C(Nc1cccc2ccccc12)/C(=C\c1cccc([N+](=O)[O-])c1)NC(=O)c1cccs1`, the “hERG current change (%, negative = inhibition) at 10uM” value was -70.1%.

For `CC(=O)Nc1ccc2c(c1)nc(CCN1CCN(c3ccccn3)CC1)n2C`, the “hERG current change (%, negative = inhibition) at 10uM” value came to 18.6%.

`CCn1ncc(CN2CCC(Oc3cc(C(=O)NC4CC4)ccc3OC)CC2)c1C`: the “hERG current change (%, negative = inhibition) at 10uM” value is reported as -21.5%.

`Cc1nn(-c2ccccc2)c(C)c1C(=O)NCc1ccc(F)cc1`: the “hERG current change (%, negative = inhibition) at 10uM” value was -53.2%.

Take `COc1ccc(S(=O)(=O)Nc2ccc(Nc3ccccc3)cc2)cc1`: the “hERG current change (%, negative = inhibition) at 10uM” value was 5.15%.

For the molecule `CC(O)CNc1cnccn1` (stereo not drawn), the “hERG current change (%, negative = inhibition) at 10uM” value was 8.76%.

Turning to `S=C(Nc1ccccc1)N1CCN(C/C=C/c2ccccc2)CC1`, the “hERG current change (%, negative = inhibition) at 10uM” value was found to be -8.71%.

With `Cc1ccccc1OCCCC(=O)Nc1ccc(Br)cc1`, the “hERG current change (%, negative = inhibition) at 10uM” value turned out to be 5.24%.

On to `Cc1cc(C)n2nc(SC(C)C(=O)N3CCC4(CC3)OCCO4)nc2n1` (stereo not drawn), for which the “hERG current change (%, negative = inhibition) at 10uM” value is -0.197%.

As for `O=C(Nc1cc(C(=O)N2CCCC2)ccc1N1CCCC1)c1ccccc1`, the “hERG current change (%, negative = inhibition) at 10uM” value is -75.6%.

Consider `CCOC(=O)c1c(NC(=O)CN2C(=O)NC3(CCCCCC3)C2=O)sc(C)c1-c1ccc(C)cc1`, for which the “hERG current change (%, negative = inhibition) at 10uM” value came out at 4.24%.

Turning to `O=S(=O)(c1cc(C(F)(F)F)ccc1Cl)N1CCN(c2ccccn2)CC1`, the “hERG current change (%, negative = inhibition) at 10uM” value came out at -26.3%.

Take `CCC(=O)N1CCN(CCN=CC2=C(O)CC(c3ccc(OC)cc3)CC2=O)CC1` (stereo not drawn): the “hERG current change (%, negative = inhibition) at 10uM” value stood at 5.11%.

For `OCCC1CN(Cc2cccc3c2OCO3)CCN1C1CCCCC1` (stereo not drawn), the “hERG current change (%, negative = inhibition) at 10uM” value was -9.67%.

With `Cc1ccc(NC(=O)C[n+]2cc(-c3ccc(C)cc3)n3c2CCC3)cc1.[Cl-]`, the “hERG current change (%, negative = inhibition) at 10uM” value was -70%.

Take `Cc1[nH]c(=O)[nH]c(=O)c1S(=O)(=O)Nc1ccc(F)cc1Cl`: the “hERG current change (%, negative = inhibition) at 10uM” value is given as 17.1%.

As for `CCN(CC)c1ccc(CN(C)CCc2ccc(OC)c(OC)c2)cc1`, the “hERG current change (%, negative = inhibition) at 10uM” value is recorded as -66.1%.

Take `Cc1nnc(SCC(=O)Nc2nccs2)n(N)c1=O`: the “hERG current change (%, negative = inhibition) at 10uM” value is 19.4%.

As to `CCN(CC)P(=O)(Nc1ccc(Br)cc1)c1c(C)nn(CCC#N)c1NC(=O)c1ccc(Cl)cc1` (stereo not drawn), the “hERG current change (%, negative = inhibition) at 10uM” value worked out at 7.19%.

As to `CN(c1ccccc1)c1ccc(/C=C(\CCC(=O)O)c2nc3ccccc3s2)cc1[N+](=O)[O-]`, the “hERG current change (%, negative = inhibition) at 10uM” value is 44.6%.

On to `O=C(CSc1nc2ccccc2c(=O)n1CCC(=O)N1CCCCC1)NCc1ccccc1`, for which the “hERG current change (%, negative = inhibition) at 10uM” value is -70.4%.

On to `COc1ccccc1NC(=O)N1CCCC1C(=O)NCc1cccs1` (stereo not drawn), for which the “hERG current change (%, negative = inhibition) at 10uM” value is 0.509%.

Consider `Cc1ccc(NC(=O)CNC2CCCCC2)cc1Cl`, for which the “hERG current change (%, negative = inhibition) at 10uM” value is listed as 6.64%.

For the molecule `O=C(OCC(=O)N1CCc2ccccc21)C1CCCN1S(=O)(=O)c1ccc(Cl)cc1` (stereo not drawn), the “hERG current change (%, negative = inhibition) at 10uM” value is reported as -17.8%.

For the molecule `O=C(COC(=O)c1ccc(S(=O)(=O)N2CCOCC2)cc1)NCc1cccs1`, the “hERG current change (%, negative = inhibition) at 10uM” value was 2.5%.

With `O=C(NCCCNc1ccc([N+](=O)[O-])cc1Cl)c1ccccc1F`, the “hERG current change (%, negative = inhibition) at 10uM” value was determined as -4.03%.

With `COc1ccc(C(=O)N2CCN(c3ncccn3)CC2)cc1[N+](=O)[O-]`, the “hERG current change (%, negative = inhibition) at 10uM” value is -2.35%.

As to `CCn1cc(C(=O)NCc2ccco2)c2cc(OC)c(OC)cc2c1=O`, the “hERG current change (%, negative = inhibition) at 10uM” value is -20.9%.

As to `Cc1cc(NC(=O)CSc2nc(-c3ccccc3)c(C#N)c(=O)[nH]2)no1`, the “hERG current change (%, negative = inhibition) at 10uM” value is given as -0.629%.

`Cc1ccc(S(=O)(=O)N2CCN(Cc3csc(C)n3)CC2)cc1`: the “hERG current change (%, negative = inhibition) at 10uM” value is 6.87%.

`Cc1c(CCOC(=O)c2cccc([N+](=O)[O-])c2)sc[n+]1CC(=O)c1ccccc1.[Br-]`: the “hERG current change (%, negative = inhibition) at 10uM” value was -51.1%.

As for `CNC(=O)[C@@H]1C[C@H]1[C@@H](NC(=O)OCc1ccccc1)c1ccccc1`, the “hERG current change (%, negative = inhibition) at 10uM” value stood at -48.3%.

Turning to `O=C(CN(Cc1ccco1)C(=O)c1cc(=O)[nH]c2ccccc12)Nc1ccccc1Br`, the “hERG current change (%, negative = inhibition) at 10uM” value is listed as -53.5%.

For `CCOC(=O)C1(Cc2ccccc2)CCN(Cc2cc(OC)c3c(c2)OCO3)CC1`, the “hERG current change (%, negative = inhibition) at 10uM” value is reported as -60.7%.

`COc1ccc(-c2nn(-c3ccccc3)cc2CN(C)CCn2ccnc2C)c(F)c1`: the “hERG current change (%, negative = inhibition) at 10uM” value was -57.6%.

In the case of `Cc1cc(Nc2cccc(F)c2)n2c(n1)nc1ccccc12`, the “hERG current change (%, negative = inhibition) at 10uM” value is recorded as 3.44%.

With `CCC1CCCCN1C(=O)CSc1nnc(CNC(=O)c2c(F)cccc2Cl)o1` (stereo not drawn), the “hERG current change (%, negative = inhibition) at 10uM” value was 10.7%.

For `CC(NC(=O)CN(C)S(=O)(=O)c1ccc(F)cc1)C1CC2CCC1C2` (stereo not drawn), the “hERG current change (%, negative = inhibition) at 10uM” value was -2.34%.

`O=C(CSc1nncn1-c1cccnc1)N(c1ccccc1)c1ccccc1`: the “hERG current change (%, negative = inhibition) at 10uM” value is on record as 4.28%.

As to `CCN(CC)c1ccc(C(=O)N2CCN(Cc3ccccc3)CC2)cc1`, the “hERG current change (%, negative = inhibition) at 10uM” value is given as -37.8%.

Turning to `CCn1nnnc1SCC(=O)Nc1cccc(NC(C)=O)c1`, the “hERG current change (%, negative = inhibition) at 10uM” value is listed as -1.06%.

With `Cc1csc(-c2cnn(-c3ccccc3)c2NC(=O)c2cccc(C(F)(F)F)c2)n1`, the “hERG current change (%, negative = inhibition) at 10uM” value is reported as 9.98%.

For the molecule `O=C(CN1c2ccccc2S(=O)(=O)c2ccccc21)NCc1ccccc1`, the “hERG current change (%, negative = inhibition) at 10uM” value is on record as 9.11%.

With `Clc1ccc(OCCCCN2CCCCC2)cc1.O=C(O)C(=O)O`, the “hERG current change (%, negative = inhibition) at 10uM” value is -65.5%.

With `COC(=O)C1=C(c2ccc3ccccc3c2)C[C@@H]2CC[C@H]1N2C(=O)NCCCOC(C)C`, the “hERG current change (%, negative = inhibition) at 10uM” value is -7.68%.

Take `CN(CCc1ccccc1)C1CCCN(S(=O)(=O)c2cccc(F)c2)C1` (stereo not drawn): the “hERG current change (%, negative = inhibition) at 10uM” value was -48.1%.

For `OCC[C@@H]1C[C@@H](O)[C@H](O)[C@@]2(CCCO2)O1`, the “hERG current change (%, negative = inhibition) at 10uM” value stood at 6.76%.

In the case of `COc1cccc(CNC(=O)CCC2CCCN(c3cc(C)nc(N)n3)C2)c1` (stereo not drawn), the “hERG current change (%, negative = inhibition) at 10uM” value is -63.5%.

Consider `CC(C)(C)c1cc(NC(=O)c2ccc(OC3CCCC3)cc2)no1`, for which the “hERG current change (%, negative = inhibition) at 10uM” value is 14.2%.

Regarding `O=C(CCNS(=O)(=O)c1cccs1)N1CCN(c2cccc(Cl)c2)CC1`, the “hERG current change (%, negative = inhibition) at 10uM” value is on record as -10.3%.

With `COCCN(C(=O)CCC(=O)Nc1nccs1)C(C(=O)NC(C)(C)C)c1ccc(F)cc1` (stereo not drawn), the “hERG current change (%, negative = inhibition) at 10uM” value is given as -1.98%.

In the case of `O=c1cc(CN2CCN(c3cccc(C(F)(F)F)c3)CC2)nc2sccn12`, the “hERG current change (%, negative = inhibition) at 10uM” value was -46.3%.

With `COc1ccc(CCN2CC(C(=O)N(C)CCOc3ccccc3)CCC2=O)cc1` (stereo not drawn), the “hERG current change (%, negative = inhibition) at 10uM” value is given as -57.2%.

Take `Cc1ccccc1NC(=O)c1ccc(-n2cncn2)nc1`: the “hERG current change (%, negative = inhibition) at 10uM” value is recorded as -14.1%.

Take `Cc1cc(O)cc(O)c1C=NCc1ccco1`: the “hERG current change (%, negative = inhibition) at 10uM” value was -8.53%.

Take `CN(CC(=O)NCc1ccc(Cl)cc1)S(=O)(=O)c1cccc2nsnc12`: the “hERG current change (%, negative = inhibition) at 10uM” value is listed as -52.5%.

For `Cc1ccc(C)c(NC(=O)CN(C)C(=O)[C@@H](NC(=O)c2ccc(C(C)(C)C)cc2)C(C)C)c1`, the “hERG current change (%, negative = inhibition) at 10uM” value was -16.5%.

For the molecule `CCn1cc(/C=C(\NC(=O)c2ccc(OC)c(OC)c2)C(=O)N2CCN(C)CC2)c2ccccc21`, the “hERG current change (%, negative = inhibition) at 10uM” value is on record as -32.8%.

`CCOc1ccc(CNC(=O)c2ccc(Sc3ccc(C)cc3)c(NC(C)=O)c2)cc1`: the “hERG current change (%, negative = inhibition) at 10uM” value was -4.85%.

As for `CCc1ccc2c(c1)C1(SC(NC(C)=O)=NN1C(C)=O)C(=O)N2CC` (stereo not drawn), the “hERG current change (%, negative = inhibition) at 10uM” value came to -0.0665%.

With `O=C(Nc1ccc(F)c(Cl)c1)C1CCCN(c2cnccn2)C1` (stereo not drawn), the “hERG current change (%, negative = inhibition) at 10uM” value is reported as -24.9%.
